Test results from PubChem BioAssay (NCI).
This is part of a sample that, as a whole, favours compounds with a hit. Of some 79,000 tested, about 15% had one in any assay. Calls of active or inactive are those of the source. Cut-off read from the data, not from the text of the source: active = growth inhibition above about 70%; inactive = the rest.

Legend:
[1] = NCI Yeast Anticancer Drug Screen. Data for the rad52 strain (AID 147);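 note: 0% = growth of vehicle-treated control cultures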; settings: S. cerevisiae rad52 mutant growth inhibition, hits give high values
Procedure, shortened: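 The repair-mutant yeast strain was incubated with compounds, then growth was read and inhibition derived relative to vehicle.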

[2] = NCI Yeast Anticancer Drug Screen. Data for the wt1 strain (AID 149);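 note: 0% = growth of vehicle-treated wt1 cultures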; settings: S. cerevisiae wt1 strain (SPY 50644) growth inhibition, hits give high values
Procedure, shortened: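 Yeast wt1 strain exposed to compounds; growth inhibition measured relative to vehicle-treated controls.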

[3] = NCI Yeast Anticancer Drug Screen. Data for the rad50EPP+ strain (AID 151);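 note: 0% = growth of vehicle-treated control cultures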; settings: S. cerevisiae rad50 mutant strain, hits give high values
Procedure, shortened: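 Vehicle-normalised growth inhibition; rad50EPP+ yeast strain, altered in DNA damage repair, compound-treated.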

[4] = NCI Yeast Anticancer Drug Screen. Data for the mgt1 strain (AID 153); settings: S. cerevisiae mgt1 mutant growth inhibition, hits give high values
Procedure, shortened: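 Vehicle-normalized growth inhibition is determined in mgt1 yeast, a strain selected for a defined alteration in DNA repair or cell cycle control.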

[5] = NCI Yeast Anticancer Drug Screen. Data for the rad50 strain (AID 155);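 note: 0% = growth of vehicle-only cultures of the same strain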; settings: S. cerevisiae rad50 strain growth inhibition, hits give high values
Procedure, shortened: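 Yeast carrying a defined DNA repair defect were exposed to test compounds, and growth was compared with vehicle-treated controls to give percent inhibition.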

[6] = NCI Yeast Anticancer Drug Screen. Data for the mec2-1 strain (AID 157); settings: S. cerevisiae mec2-1 strain, hits give high values
Procedure, shortened: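 Mutant yeast (mec2-1) grown with compound; growth inhibition relative to vehicle control reported.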

[7] = NCI Yeast Anticancer Drug Screen. Data for the rad14 strain (AID 159);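 note: 0% = growth of vehicle-treated control cultures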; settings: S. cerevisiae rad14 strain growth inhibition, hits give high values
Procedure, shortened: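 Yeast cells carrying a defined DNA-repair defect were exposed to compounds, and growth inhibition was calculated relative to vehicle-treated control cultures.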

[8] = NCI Yeast Anticancer Drug Screen. Data for the sgs1 mgt1 strain (AID 161);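 note: 0% = growth of cultures given vehicle only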; settings: S. cerevisiae sgs1 mgt1 strain, hits give high values
Procedure, shortened: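 Percent growth inhibition was derived by comparing compound-exposed mutant yeast with vehicle-exposed cultures. The strain carries alterations in DNA damage repair.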

[9] = NCI Yeast Anticancer Drug Screen. Data for the CLN2oe strain (AID 163);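 note: 0% = growth of vehicle-only control cultures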; settings: S. cerevisiae CLN2oe strain, hits give high values
Procedure, shortened: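 Compounds are applied to yeast harbouring a defined cell-cycle control change; reduced growth compared with vehicle-treated controls gives the value.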

[10] = NCI Yeast Anticancer Drug Screen. Data for the cln2 rad14 strain (AID 165);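 note: 0% = growth equal to vehicle treated cultures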; settings: S. cerevisiae cln2 rad14 strain, hits give high values
Procedure, shortened: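 Readout is yeast growth inhibition versus vehicle-treated controls, using a strain with cln2 and rad14 alterations exposed to compound.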

[11] = NCI Yeast Anticancer Drug Screen. Data for the bub3 strain (AID 167); settings: S. cerevisiae bub3 mutant strain, hits give high values
Procedure, shortened: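 Compounds were applied to a genetically altered yeast strain carrying a cell-cycle control defect. Growth inhibition was scored against vehicle-treated controls.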

[12] = NCI Yeast Anticancer Drug Screen. Data for the wt2 strain (AID 169);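 note: 0% = growth of vehicle-treated yeast cultures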; settings: S. cerevisiae wt2 strain growth inhibition, hits give high values
Procedure, shortened: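 Against vehicle-treated controls, the growth of yeast exposed to each compound was compared, and the inhibition was recorded.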

[13] = NCI Yeast Anticancer Drug Screen. Data for the mlh1 strain (AID 171);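 note: 0% = growth of vehicle-treated control cultures of the same strain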; settings: S. cerevisiae mlh1 strain growth inhibition, hits give high values
Procedure, shortened: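 Measured: yeast growth. Reference: vehicle-treated controls. Organism: strain with a defined alteration affecting DNA damage repair or cell cycle control, treated with compound.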

[14] = NCI Yeast Anticancer Drug Screen. Data for the sgs1 strain (AID 173);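 note: 0% = growth of vehicle-only control cultures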; settings: S. cerevisiae sgs1 mutant, hits give high values
Procedure, shortened: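 Each compound was added to cultures of the altered yeast strain. Growth was recorded, and inhibition was derived by comparison with vehicle controls.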

[15] = NCI Yeast Anticancer Drug Screen. Data for the mlh1 rad18 strain (AID 175); settings: S. cerevisiae mlh1 rad18 strain growth inhibition, hits give high values
Procedure, shortened: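 Genetically defined yeast (DNA repair-deficient) exposed to compounds; growth inhibition determined relative to vehicle.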

[16] = NCI Yeast Anticancer Drug Screen. Data for the rad18 strain (AID 177); settings: S. cerevisiae rad18 mutant growth inhibition, hits give high values
Procedure, shortened: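 Vehicle-treated cultures served as the baseline for scoring compound-induced growth inhibition in DNA-repair-mutant yeast.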

[17] = at 5.0 µM (retest, dose inferred, filed as 0.5)
[18] = at 50.0 µM (retest, dose inferred, filed as 5.0)

Measured: growth inhibition

OC(CC(O)(C(F)(F)F)C(F)(F)F)c1ccc(C(O)CC(O)(C(F)(F)F)C(F)(F)F)cc1 (stereo not drawn)
active: [1]; at 11.0 µM 95% | [1]; at 33.0 µM 99% | [1]; at 100.0 µM 99% | [2]; at 11.0 µM 94% | [2]; at 33.0 µM 99% | [2]; at 100.0 µM 100% | [4]; at 11.0 µM 91% | [4]; at 33.0 µM 99% | [4]; at 100.0 µM 99% | [5]; at 11.0 µM 92% | [5]; at 33.0 µM 98% | [5]; [18] 100% | [5]; at 50.0 µM 99% | [5]; at 100.0 µM 92% | [6]; at 11.0 µM 94% | [6]; at 33.0 µM 99% | [6]; [18] 100% | [6]; at 50.0 µM 99.5% | [6]; at 100.0 µM 99% | [7]; at 11.0 µM 95% | [7]; at 33.0 µM 99% | [7]; at 100.0 µM 99% | [8]; [18] 100% | [8]; at 50.0 µM 99.5% | [9]; at 11.0 µM 99% | [9]; at 33.0 µM 99% | [9]; at 100.0 µM 100% | [10]; [18] 100% | [10]; at 50.0 µM 99.2% | [11]; at 11.0 µM 95% | [11]; at 33.0 µM 99% | [11]; [18] 100% | [11]; at 50.0 µM 99.5% | [11]; at 100.0 µM 99% | [12]; at 11.0 µM 98% | [12]; at 33.0 µM 99% | [12]; at 100.0 µM 100% | [13]; at 11.0 µM 90% | [13]; at 33.0 µM 99% | [13]; at 100.0 µM 99% | [14]; at 11.0 µM 87% | [14]; at 33.0 µM 99% | [14]; at 100.0 µM 99% | [15]; [18] 99% | [15]; at 50.0 µM 99.3% | [16]; at 11.0 µM 91% | [16]; at 33.0 µM 98% | [16]; at 100.0 µM 97%
inactive: [1]; at 1.2 µM 47% | [1]; at 3.7 µM 64% | [2]; at 1.2 µM 23% | [2]; at 3.7 µM 32% | [3]; at 1.2 µM -2% | [3]; at 3.7 µM 0% | [3]; at 11.0 µM 9% | [3]; at 33.0 µM 25% | [3]; at 100.0 µM 60% | [4]; at 1.2 µM 22% | [4]; at 3.7 µM 22% | [5]; at 1.2 µM 35% | [5]; at 3.7 µM 50% | [5]; [17] 36% | [6]; at 1.2 µM 18% | [6]; at 3.7 µM 38% | [6]; [17] 42% | [7]; at 1.2 µM 26% | [7]; at 3.7 µM 19% | [8]; [17] 26% | [9]; at 1.2 µM 3% | [9]; at 3.7 µM 68% | [10]; [17] 68% | [11]; at 1.2 µM -2% | [11]; at 3.7 µM 37% | [11]; [17] 15% | [12]; at 1.2 µM -1% | [12]; at 3.7 µM 17% | [13]; at 1.2 µM 19% | [13]; at 3.7 µM 11% | [14]; at 1.2 µM 26% | [14]; at 3.7 µM 26% | [15]; [17] 47% | [16]; at 1.2 µM 40% | [16]; at 3.7 µM 41%
